Compound activity (PubChem BioAssay)
An excerpt weighted towards active compounds, which were near 2.6% of everything screened.
ABHD5 PLIN5 PPI = ABHD5-PLIN5 interaction inhibitors, primary screen, cell lysate, split luciferase complementation, luminescence; Perilipin-5 (Homo sapiens) + 1-acylglycerol-3-phosphate O-acyltransferase ABHD5 (Homo …; Split G. princeps luciferase complementation, 4 h; inhibition, % at 4 µM; 360,000 tested, 0.78% active; AID 602281, 2012;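 active = inhibition above the mean inhibition across every tested compound plus 3 SD, cut at about 22% in these data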;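 note: 0% = DMSO only wells and the 100% control is not disclosed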
Granule exo inh = LAMP-1 surface exposure blockers, TALL-104 cells – cell-based, flow cytometry, MLPCN library, primary screen; AID 651702, 2012; 360,000 tested, 0.66% active; inhibition, % at 10 µM; TALL-104 LAMP-1 surface exposure; cells stimulated with thapsigargin and PMA;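 active = inhibition above about 55%, limit read from the data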
NOD2 RIPK2 PPI = NOD2-RIPK2 binding disruptors in cells, primary screen, fluorescence, CHO cells, BLA complementation; Receptor-interacting serine/threonine-protein kinase 2 (Homo sapiens), O43353; CCF4 ratio; inhibition, % at 4.98 µM; 360,000 tested, 0.38% active; AID 624267, 2012; in the data active = inhibition above about 21%;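 note: 0% = vehicle only and 100% = reference blocker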
Target sequence (O43353 whole entry, looked up): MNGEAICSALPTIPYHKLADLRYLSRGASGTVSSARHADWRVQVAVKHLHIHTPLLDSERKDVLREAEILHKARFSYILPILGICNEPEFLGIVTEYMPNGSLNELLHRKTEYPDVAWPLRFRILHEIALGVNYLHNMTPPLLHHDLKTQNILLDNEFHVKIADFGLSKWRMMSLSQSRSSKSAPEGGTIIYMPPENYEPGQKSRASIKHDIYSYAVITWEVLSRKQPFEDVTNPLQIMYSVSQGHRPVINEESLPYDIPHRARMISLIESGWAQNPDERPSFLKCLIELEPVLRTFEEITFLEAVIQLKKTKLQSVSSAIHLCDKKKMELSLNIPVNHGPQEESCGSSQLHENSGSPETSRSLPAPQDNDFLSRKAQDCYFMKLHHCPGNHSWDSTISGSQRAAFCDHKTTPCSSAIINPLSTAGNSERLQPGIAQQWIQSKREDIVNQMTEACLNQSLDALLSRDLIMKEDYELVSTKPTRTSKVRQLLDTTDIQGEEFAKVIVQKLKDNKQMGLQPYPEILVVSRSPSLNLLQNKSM
PRMT1 FP inh = PRMT1 methyltransferase inhibitors, primary screen, biochemical, fluorescence polarization | Protein arginine N-methyltransferase 1 (Homo sapiens), Q99873 | recombinant PRMT1, activity-based probe fluorescence polarization | inhibition, % at 2.79 µM | 370,000 tested, 1.3% active;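 active = inhibition above about 21% made by adding two undisclosed values, limit read from the data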
TLR4-MyD88 BLA = inhibitors of TLR4-MyD88 association in cells, primary screen, cell-based, HeLa CL3-4, BLA complementation, FRET ratio. HeLa CL3-4 TLR4/MyD88 BLA complementation. inhibition, % at 8.4 µM. 200,000 tested, 0.18% active; in the data active = inhibition above about 25%;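 note: 0% = vehicle and 100% = reference inhibitor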
TLR9-MyD88 block = inhibitors of TLR9-MyD88 association in cells, primary screen, cell-based, CHO, BLA complementation, fluorescence; inhibition, % at 4.98 µM; 340,000 tested, 0.21% active; CCF4 FRET ratio; Toll-like receptor 9 (Homo sapiens) + Myeloid differentiation primary response protein …;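 active = inhibition above the mean over all tested compounds plus 3 SD, cut at about 21% in these data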;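 note: 0% = DMSO only wells and 100% = clavulanate BLA inhibitor control wells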
PRMT1 confirm = PRMT1 methyltransferase inhibitors, confirmation, biochemical, fluorescence polarization, triplicate. recombinant His-PRMT1, activity-based probe fluorescence polarization. shares compounds with PRMT1 FP inh. inhibition, % at 2.79 µM. AID 687036, 2013. 3,300 tested, 42% active;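 active = mean inhibition across replicates above the hit cutoff derived for the earlier primary screen, cut at about 22% in these data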
Active calls of the source: *; x = no result shown.

SMILES | ABHD5 PLIN5 PPI | Granule exo inh | NOD2 RIPK2 PPI | PRMT1 FP inh | TLR4-MyD88 BLA | TLR9-MyD88 block | PRMT1 confirm
CC1(C)Cc2c(c(N3CCOCC3)nc3sc(C(N)=O)c(N)c23)CO1 | -2.6 | 6.2 | 8.2 | 37.4* | x | 3.1 | 7.3
Nc1[nH]n(-c2ccccc2)c(=O)c1N=Nc1ccccc1 | 0.8 | -4.6 | 6.0 | -1.2 | x | -1.5 | x
COc1ccc2c(n1)Sc1nc3ccccc3nc1N2 | -4.0 | 61.6* | 20.7 | 78.5* | x | 10.7 | 20.0
C#CCOCCOCCOCCNc1nc(N2CCN(C(=O)C([C@@H](C)CC)n3cc(C(N)CO)nn3)CC2)nc(N2CCN(C(=O)[C@H](CCC(=O)O)n3cc(C(N)CC(C)C)nn3)CC2)n1 (stereo not given in full) | 2.6 | 1.3 | -16.2 | x | 6.1 | -9.7 | x
COC(=O)C1=C(C)N(CC(C)C)C(=S)NC1c1cccc(Br)c1 (stereo not given) | x | x | x | -0.8 | x | x | x
COc1cc(N=c2ssnc2Cl)cc(OC)c1 | -2.4 | -1.1 | -16.7 | 63.4* | -25.9 | 0.0 | 91.9*
COc1ccc(OC)c(Nc2cc(C)c3ccccc3n2)c1 | -0.5 | -13.4 | 0.6 | 0.4 | x | -14.5 | x
COc1cccc(-c2nc(N)nc(SC)c2C#N)c1 | 0.1 | -5.6 | -5.9 | 5.9 | x | -6.0 | x
COC(=O)[C@]1(C#N)CC(=O)N(CC(C)C)[C@@H]1c1ccccc1 | x | x | x | 1.5 | x | x | x
CCn1c(C(=O)N2CCc3ccccc3C2)cc2sccc21 | -3.2 | -4.7 | 3.1 | 25.4* | 9.9 | -7.5 | 13.5
O=C(N[C@@H](Cc1cccnc1)C(=O)N1CCC[C@H]1C(=O)NCc1ccccc1)c1ccc(Cl)c(Cl)c1 | x | x | x | -3.9 | x | x | x
CC1CCCC(=NNc2ccc3ccccc3n2)C1 (stereo not given) | 0.4 | 1.5 | -0.7 | 5.2 | x | -6.2 | x
Cc1ccc(OCc2n[nH]c(=S)n2-c2ccc(Cl)cc2)cc1 | -9.1 | -10.1 | 10.6 | 21.1 | x | -4.7 | x
Cc1ccc(Cl)cc1NC(=O)CSC(N)=O | -4.0 | -2.4 | 2.3 | 41.3* | -1.4 | -10.0 | 99.4*
S=C(Nc1ccccc1Cl)NC1CCN(Cc2ccccc2)CC1 | 1.1 | 17.2 | 8.0 | 25.4* | 4.3 | 0.7 | 11.4
COc1ccc(C(C(=O)Nc2c(C)cccc2C)N2CCN(C)CC2)cc1 (stereo not given) | 1.2 | 5.1 | -11.3 | -2.8 | x | x | x
CC(C)CC1CC(C)(c2csc(NNC(=O)c3ccccc3)n2)OC1=O (stereo not given) | -6.1 | -4.8 | 2.2 | 41.5* | -6.6 | -12.1 | -3.3
CCN1CCN(C(=S)c2ccc(OCC(=O)Nc3ccc(OC)cc3)cc2)CC1 | 1.6 | -1.9 | 4.2 | 0.5 | -3.3 | -6.6 | x
Cc1cc2c(c(=O)o1)[C@@]1(C(=O)N(c3ccccc3)c3ccccc31)C1=C(CCCC1=O)O2 | x | x | x | -2.5 | x | x | x
COc1ccc2c(c1)CC/C(=C\c1ccc(C)o1)C2=O | 8.0 | 31.2 | -2.9 | 38.5* | x | -7.0 | -5.7
O=C(N[C@H](Cc1ccccc1)C(=O)N(CCC1=CCCCC1)CC1CC1)[C@H]1O[C@@H](n2ccc(=O)[nH]c2=O)[C@H](O)[C@@H]1O | x | x | x | 0.4 | x | x | x
CCCn1c(O)c(N=NC(=O)c2ccco2)c2ccccc21 | -4.0 | -1.3 | -4.1 | -0.6 | -20.1 | -2.2 | x
NC(=O)c1sc2nc3c(c(-c4ccco4)c2c1N)CCC3 | 1.7 | -0.3 | 2.0 | 46.9* | 0.0 | -3.2 | 3.5
O=S(=O)(c1ccccc1F)N1CCN(Cc2cc3c(cc2O)OCO3)CC1 | 16.4 | 3.6 | -14.0 | 25.2* | x | 0.4 | 12.0
N#C/C(=C\c1ccc(O)c(O)c1)C(=O)c1ccc(O)c(O)c1 | 4.1 | -0.5 | -11.5 | 35.2* | x | 0.1 | 18.7
SMILES | ABHD5 PLIN5 PPI | Granule exo inh | NOD2 RIPK2 PPI | PRMT1 FP inh | TLR4-MyD88 BLA | TLR9-MyD88 block | PRMT1 confirm
CCN(C(=O)CSc1nnc(-c2ccc(OC)cc2)n1N)c1c(N)n(Cc2ccccc2)c(=O)[nH]c1=O | -4.5 | -1.1 | 0.2 | 36.0* | x | -12.3 | 28.4*
O=S(=O)(c1ccccc1)c1cc(O)ccc1O | 0.1 | -1.9 | -6.7 | 4.8 | -12.3 | 0.2 | x
CCOC(=O)CC1(O)CSc2nc(N)cc(=O)n21 (stereo not given) | x | x | x | -6.4 | x | x | x
Nc1[nH]c(C(=O)c2ccccc2)c(-c2ccc(Cl)cc2)c1C(=O)c1c[nH]c2ccccc12 | x | x | x | 0.8 | x | x | x
CCOC(=O)[C@@]12CCCC3=C1N(CCC3)C(=O)[C@H]2CC(=O)N1CCOCC1 | x | x | x | 2.5 | x | x | x
Fc1ccccc1/C=C1\CCCC2=C1NC(=S)NC2c1ccccc1F (stereo not given) | -16.3 | 2.9 | 4.3 | 38.2* | 3.4 | 0.2 | 20.5
Cc1ccccc1/C=N/Nc1nc2ccccc2[nH]1 | 2.0 | -1.2 | -3.9 | 2.6 | 14.5 | -5.0 | x
COc1cccc(/C=C2\SC(=S)N(NC(=O)c3ccncc3)C2=O)c1 | -9.9 | -0.4 | -1.1 | 36.5* | 7.6 | -0.7 | 12.7
CN1C2=N[C@H](c3ccccc3)CC(=O)N2/C(=C\c2ccccc2)C1Cc1ccccc1 (stereo not given in full) | x | x | x | -2.1 | x | x | x
Oc1ccccc1C(=S)N1CCN(C(=S)c2ccccc2O)CC1 | 4.7 | 3.2 | 8.2 | 42.5* | x | -10.3 | 18.7
COc1cccc(-c2nc(SC)nc3sc(C(=O)NC(C)(C)C)c(N)c23)c1 | -15.7 | -2.3 | 1.5 | 25.4* | x | 5.8 | 0.0
CCN1CCN(c2ccc(S(=O)(=O)N3CCCCC3)cc2NC(=O)c2ccc([N+](=O)[O-])o2)CC1 | -6.6 | -1.6 | 3.1 | -0.2 | x | 14.4 | x
CCOC(=O)[C@]12CCCC3=C1N(CCC3)C(=O)[C@@H](CC(=O)N1CCC(c3ccccc3)CC1)C2 | x | x | x | 1.8 | x | x | x
CC(C1SC(=S)NC1=O)C1SC(=S)NC1=O (stereo not given) | -35.5 | -2.1 | -0.8 | 88.5* | x | -3.9 | 51.5*
O=C(CSC1=Nc2ccccc2C2CC=NN12)Nc1ccc(F)cc1Cl (stereo not given) | 7.8 | 9.2 | -25.7 | 32.3* | -0.6 | 3.4 | 43.1*
N#Cc1cc([N+](=O)[O-])ccc1NC(=O)COC(=O)C1CCC(=O)N1 (stereo not given) | 2.6 | 1.2 | -8.6 | 0.3 | x | 2.1 | x
CC(C)[N+]1=C2C=CC=CC=C2SC12C([N+](=O)[O-])=CC(=[N+]([O-])[O-])C=C2[N+](=O)[O-] (stereo not given) | 0.9 | 50.2 | -7.4 | 36.7* | x | -0.6 | 13.5
CCn1ccc(C(=O)NC2CCCC2)n1 | 2.4 | 1.6 | -2.2 | -0.1 | x | -2.8 | x
c1ccc(C2(CN3CCNC[C@@H]3CC3CCCCC3)CC2)cc1 | 3.9 | -8.6 | -1.0 | -1.6 | x | -2.1 | x
CC1CCCN(C(=O)COC(=O)c2cc(Br)ccc2O)C1 (stereo not given) | -12.9 | 2.2 | -6.7 | -0.8 | x | -3.8 | x
